Activity calls are given as the source filed them. How the calls were made is not given here.

This assay in a line: Concentration response cycloheximide confirmation counterscreen for small molecule inhibitors of Shiga toxin. The note with it: protein synthesis reporter, cells; series mostly up to 76.6 µM. (Counterscreens check selectivity or assay interference.)
Consider `CCn1c2ccccc2c2cc(NC(=O)c3cccc([N+](=O)[O-])c3)ccc21`, for which the call was inactive. Regarding `CC1CCC/C=C/C2CC(O)CC2C(O)/C=C/C(=O)O1` (stereo unspecified), the result was inactive. The result for `Cc1cc(C(=O)COC(=O)CNS(=O)(=O)c2ccc3ccccc3c2)c(C)n1-c1ccccc1` reads “inactive”; that for `Cc1cccc(NC(=O)CCN2C(=O)c3ccccc3S2(=O)=O)c1C`, “inactive”; that for `CN(C(=O)c1ccc2c(=O)n3c(nc2c1)CCCCC3)c1ccccc1`, “inactive”. Consider `COc1ccccc1CNC(=O)c1csc2c1CCCC2`, for which the compound was called inactive. Regarding `O=C(Nc1ccccc1)c1ccc[nH]1`, the compound was classed as inactive.

Turning to `O=C(NC1CCCC1)c1cc(Cl)ccc1[N+](=O)[O-]`, the result was inactive.

On to `CC(=O)c1ccc(N2CCN(S(=O)(=O)c3ccc4c(c3)CC(C)N4C(C)=O)CC2)cc1` (stereo unspecified), for which the compound was classed as inactive. `CN(C)S(=O)(=O)c1ccc(C(=O)Nc2ccc(CN3CCCC3)cc2)cc1`: the call was inactive. Turning to `CN(C)S(=O)(=O)c1ccc(C(=O)OCC(=O)c2ccc3c(c2)NC(=O)CO3)cc1`, the compound was called inactive. The result for `CCOC(=O)C1(CCCc2ccccc2)CCN(C(=O)CCn2cncn2)CC1` reads “inactive”; that for `C=CCNC(=O)c1ccc(C)c(Br)c1`, “inactive”; that for `CC(C)CNC(=O)c1noc2c1CCCC2`, “inactive”.

In the case of `COc1ccc(C(C)(C)C)cc1NC(=O)c1ccc2c(c1)SC1=NS(=O)(=O)CCN12`, the outcome was inactive.

Turning to `O=C(CC(c1ccccc1)c1cc(Cl)ccc1O)N1CCCC1` (stereo unspecified), the result was inactive.
